# Measured values taken from PubChem BioAssay (NCI).
# Compounds without any hit were thinned out: in the full panel of roughly 83,000, 20% have a hit.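 Step 1: grow cells in 96-well plates. Step 2: add test compound at a single concentration. Step 3: incubate 48 h. Step 4: record percent growth.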 Unmarked numbers belong to inactive results. The source made the active and inactive calls. Rule for the calls: active = growth percent below 10; inactive = the rest.
# Experiments:
# Assay in all cases: NCI-60 one-dose screen, 48 h (100 = growth as untreated, 0 = no growth, -100 = all killed)
# Settings in all cases: 10 µM
# [1] = test system: K-562 leukemia
# [2] = test system: MALME-3M melanoma
# [3] = test system: MDA-MB-231 breast
# [4] = test system: SF-268 CNS
# [5] = test system: SF-295 CNS
# [6] = test system: SF-539 CNS
# [7] = test system: UACC-257 melanoma
# [8] = test system: M14 melanoma
# [9] = test system: HCT-15 colon
# [10] = test system: HT29 colon
# [11] = test system: SNB-75 CNS
# [12] = test system: SNB-19 CNS
# [13] = test system: U251 CNS
# [14] = test system: PC-3 prostate
# [15] = test system: SK-MEL-5 melanoma
# [16] = test system: UACC-62 melanoma
# [17] = test system: LOX IMVI melanoma
# [18] = test system: SK-MEL-2 melanoma
# [19] = test system: SK-MEL-28 melanoma
Structure (SMILES),growth [1],growth [2],growth [3],growth [4],growth [5],growth [6],growth [7],growth [8],growth [9],growth [10],growth [11],growth [12],growth [13],growth [14],growth [15],growth [16],growth [17],growth [18],growth [19]
CCC1(C(C)C)NC(=O)NC1=O (centres undefined),88.3%,104%,100%,102%,97.6%,101%,92.4%,107%,105%,106%,100%,101%,98.2%,98.5%,104%,94.6%,99.7%,83.8%,–
N=c1nc(N)ncn1-c1ccccc1,93.5%,110%,96.1%,108%,97.8%,96.4%,97.1%,106%,99.1%,96.4%,86.5%,98.2%,95.1%,96.8%,102%,93.5%,94.9%,106%,98.6%
COc1ccccc1CNCCN1C(=O)c2ccc3c4c(ccc(c24)C1=O)C(=O)N(CCNCc1ccccc1OC)C3=O,-43.8% (active),-92% (active),-18.4% (active),-79.5% (active),-56.7% (active),-97.3% (active),-96.4% (active),-94% (active),-77.1% (active),-36.1% (active),-96.1% (active),–,-81.4% (active),-75.4% (active),-100% (active),-93.3% (active),-82.3% (active),-74.6% (active),–
CCN(CC)CCC(CNc1c(C)cnc2cc(Cl)ccc12)c1ccc(Cl)cc1 (centres undefined),7.15% (active),-57.9% (active),27.3%,67.5%,51.4%,-52.3% (active),-58.3% (active),-67.3% (active),35%,14.8%,65.3%,68.1%,48.6%,55.9%,-94.2% (active),-28.8% (active),33.6%,92.8%,-88.8% (active)
CN(C)CC(O)c1ccc2cc(Br)c3ccccc3c2c1 (centres undefined),24.7%,97.1%,16.8%,58.5%,75.6%,65.9%,99.2%,47.2%,–,22%,41.8%,–,56.4%,49%,62.3%,-64.8% (active),28.9%,102%,32.7%
COc1cc2c(cc1OCCCCCCN1CCN(CC(=O)Nc3ccc(Cl)cc3C(=O)c3ccccc3Cl)CC1)N=CC1CCCN1C2=O (centres undefined),-62.3% (active),-92.3% (active),-100% (active),-61% (active),-94.9% (active),-95.2% (active),–,-67.4% (active),-100% (active),-56.8% (active),-84.5% (active),-77.7% (active),-100% (active),-100% (active),-100% (active),-98.7% (active),-93.9% (active),-69.6% (active),-85.8% (active)
CCCN(CCC)CCC(O)c1cc2c(c3ccccc13)CCCC2 (centres undefined),82.5%,95%,79.1%,83.3%,85.4%,85.4%,95.8%,91.9%,81.4%,52.3%,75.7%,90.5%,83.5%,80.9%,94.7%,81.7%,89%,108%,98.1%
CCCCCCCCN(CCCCCCCC)CCCCCCCCCN1CCCc2cc(OC)ccc21,80.4%,104%,89.9%,99.9%,88.5%,104%,106%,93.8%,89.3%,84.8%,84.5%,98.3%,90.7%,85.2%,109%,86.8%,88.6%,101%,101%
COc1cc(/C(=C2/O[C@@H]([C@H]3COC(C)(C)O3)[C@H]3OC(C)(C)O[C@@H]23)c2ccc3ccccc3c2)cc(OC)c1OC,28.1%,-25.4% (active),13.6%,-16.9% (active),46.6%,26.4%,45.9%,62.8%,59.7%,41%,41.1%,–,18%,27%,38.3%,46.5%,46.4%,-49.7% (active),–
ClCCOCCn1cnc2c(Cl)nc(Cl)nc21,28.2%,112%,58.2%,45.3%,70.2%,96.8%,59.9%,46.5%,18.4%,36.6%,57.1%,–,67.3%,35.2%,52.3%,45.1%,-13.9% (active),67.6%,72.8%
CC1(O)CCC2CC3OC3(C)CCC3OC3(C)CCC1C2(C)C (centres undefined),113%,110%,102%,107%,89.6%,119%,–,103%,105%,109%,117%,89.8%,96%,170%,90.3%,99.3%,102%,107%,121%
CCN(CC)CCCOCCCNc1cc(OC)cc2cccnc12,94.3%,104%,78%,96.7%,101%,108%,83.1%,106%,102%,96.1%,94.7%,91.4%,91.5%,86.6%,96.4%,82.1%,90.2%,107%,103%
CCN(CCCCCCCCCCN1CC(=O)N(CCCCCCCCCCN(CC)Cc2ccccc2OC)CC1=O)Cc1ccccc1OC,-58.2% (active),-83.6% (active),-66.3% (active),4.39% (active),-76.7% (active),-93.2% (active),-86.9% (active),-90.2% (active),-17% (active),-57.8% (active),-15.7% (active),-20% (active),-71.1% (active),-40.9% (active),-100% (active),-80.5% (active),-86.6% (active),-60.6% (active),–
COc1ccc2nc3ccccc3c(NCCNCC(C)O)c2c1 (centres undefined),9.22% (active),-13.7% (active),-28.2% (active),8.57% (active),7.81% (active),6.66% (active),7.95% (active),11.3%,23.1%,1.38% (active),28.1%,0.0735% (active),1.29% (active),4.7% (active),10.3%,-59.9% (active),-47.1% (active),-21.8% (active),8.18% (active)
CCN(CC)CCC(CNc1c(C)cnc2cc(Cl)ccc12)c1ccc(Cl)c(Cl)c1 (centres undefined),1.52% (active),-52% (active),25.5%,71.8%,65.4%,20.9%,-49.6% (active),-64.5% (active),32.3%,11.6%,59.2%,71.7%,46.4%,49.4%,-92.3% (active),-48.5% (active),37.8%,107%,-75.3% (active)
CCN(CCCCCCN1CC(=O)N(CCCCCCN(CC)Cc2ccccc2OC)CC1=O)Cc1ccccc1OC,4.44% (active),109%,93.4%,90.6%,72.2%,92.8%,108%,82.5%,83.5%,20%,76.6%,94.8%,88.8%,77.1%,90.9%,104%,85.8%,63.4%,–
COc1cc(/C=N/NC(=O)c2ccccc2Nc2ccnc(C(F)(F)F)c2)ccc1O,90.4%,121%,112%,105%,114%,112%,126%,89.7%,–,118%,94.1%,93.2%,–,111%,106%,115%,114%,113%,118%
